The results in this text go back to PubChem BioAssay (Tox21).

SMILES strings stand for the structures. Results filed as inconclusive are left out. A call without a number means that no potency is given here. Calls of active or inactive are those of the source. Unless noted, calls follow the shape of the dose curve; as a rule, active = well fitted cell-killing curve with a large enough effect in the repeat runs (not every such curve was filed as active); inconclusive = weak or mixed curves, or effect the other way; inactive = no such curve, though single readings can be large or run the other way.

Vitamin D3 receptor (Homo sapiens), sequence (P11473 whole entry, looked up): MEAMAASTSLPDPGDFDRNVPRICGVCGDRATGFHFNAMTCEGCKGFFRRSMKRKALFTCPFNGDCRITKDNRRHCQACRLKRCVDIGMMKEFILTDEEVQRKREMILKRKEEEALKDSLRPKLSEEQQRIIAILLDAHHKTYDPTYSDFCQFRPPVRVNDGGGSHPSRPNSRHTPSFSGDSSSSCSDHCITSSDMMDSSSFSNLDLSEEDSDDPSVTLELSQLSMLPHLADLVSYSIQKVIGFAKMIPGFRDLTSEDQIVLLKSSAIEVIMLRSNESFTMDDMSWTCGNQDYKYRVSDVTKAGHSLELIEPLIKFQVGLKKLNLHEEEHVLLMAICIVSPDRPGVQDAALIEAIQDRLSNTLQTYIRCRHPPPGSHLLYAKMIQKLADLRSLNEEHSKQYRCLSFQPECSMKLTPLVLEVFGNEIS

Test system in the first experiment: not listed separately
Description: qHTS assay to identify small molecule antagonists of the farnesoid-X-receptor (FXR) signaling pathway - cell viability counter screen (AID 743221). Also: nearly all actives have a fitted effect of over 50% in size. The note with it: FXR-bla HEK293T viability, CellTiter-Glo luminescence, 16 h; series mostly up to 62.6 µM. An outline of the steps:
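Here viability was scored by luminescence after CellTiter-Glo addition to wells already read for beta-lactamase. Prior treatment: compound plus CDCA (50 uM final), 16 h, 37 C, HEK 293T FXR-bla cells.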
Consider `Cc1ncc(CSSCc2cnc(C)c(O)c2CO)c(CO)c1O`, for which the Potency entry was “inactive”. Still for that read-out and setting: with `CCCCCCC(CCCCCCCCCCC(=O)OCC(COC(C)=O)OC(C)=O)OC(C)=O` (centres undefined) the entry was “inactive”; with `NC(=O)Nc1nc2ccccc2[nH]1`, “inactive”. Turning to `Cc1nc(-c2ccc(OCC(C)C)c(C#N)c2)sc1C(=O)O`, the Potency entry is “inactive”.

With `CC(C)[C@H](N)C(=O)OCCOCn1cnc2c(=O)[nH]c(N)nc21`, the Potency result was “inactive”. Take `CC(O)CN(CCCN(C)C)CCCN(C)C` (centres undefined): the Potency entry was “inactive”. As to `Cc1cc(C)c(NC(=O)CN(CC(=O)O)CC(=O)O)c(C)c1Br`, the Potency result is “inactive”. `CC(C)(O)C(=O)c1ccc(OCCO)cc1`: the Potency entry is “inactive”. Regarding `CC(C)(O)c1ccccc1`, the Potency entry was “inactive”. As for `CCc1cc(S(=O)(=O)O)c2cc(C(C)C)cccc1-2`, the Potency entry was “inactive”.

As to `Cc1onc(-c2ccccc2)c1-c1ccc(S(N)(=O)=O)cc1`, the Potency entry is “inactive”. Consider `N#CCc1ccccc1[N+](=O)[O-]`, for which the Potency result is “inactive”. Same read-out and setting: with `O=C1C(CCS(=O)c2ccccc2)C(=O)N(c2ccccc2)N1c1ccccc1` (centres undefined) the entry was “inactive”. For the compound `CCOC(=O)Cn1c(=O)sc2cccc(Cl)c21`, the Potency entry was “inactive”. Same read-out and setting: with `CCCCCC[C@@H](CCC)C(=O)O` the entry was “inactive”; with `Cc1cc(C)cc(OCC2CNC(=O)O2)c1` (centres undefined), “inactive”. The same measure, in the same setting: with `NC(=O)c1ncn([C@@H]2O[C@H](CO)[C@@H](O)[C@H]2O)c1O` the entry was “inactive”. For the compound `NCCN1CCNC1=O`, the Potency entry is “inactive”.

`O=C(O)/C=C/c1ccc(Cn2ccnc2)cc1`: the Potency result is “inactive”.

As to `CSc1ccc(C=O)cc1`, the Potency result was “inactive”. The same measure, in the same setting: with `CCC(C)(C)C1CCC(OC)CC1` (centres undefined) the entry was “inactive”; with `C=CCSCC1Nc2cc(Cl)c(S(N)(=O)=O)cc2S(=O)(=O)N1` (centres undefined), “inactive”. Same read-out and setting: with `C[C@H]1O[C@@H](n2cc(F)c(=O)[nH]c2=O)[C@H](O)[C@@H]1O` the entry was “inactive”; with `Cc1c(F)cc2c(=O)c(C(=O)O)cn3c2c1CCC3C` (centres undefined), “inactive”. As to `CCCOCC(C)OCC(C)O` (centres undefined), the Potency result was “inactive”. Turning to `C#CC(O)CCCCC` (centres undefined), the Potency result was “inactive”. The same measure, in the same setting: with `CC(C)N1C(=O)c2ccccc2C1=O` the entry was “inactive”; with `O=S(=O)(O)c1ccccc1O`, “inactive”; with `NS(=O)(=O)c1cc2c(cc1Cl)NC(CSCc1ccccc1)=NS2(=O)=O`, “inactive”.

Regarding `CC(=O)c1ccc(C)cc1`, the Potency result is “inactive”.

Take `CCCCCCCCN(C)CCCCCCCC`: the Potency result was “inactive”.

As for `CCCCC=O`, the Potency result was “inactive”.

The target in a further experiment is Vitamin D3 receptor (Homo sapiens) (UniProt P11473). In words: qHTS assay to identify small molecule agonists of the vitamin D receptor (VDR) signaling pathway (AID 743222; calls by dose curve). Particulars: HEK293T VDR-UAS-bla, beta-lactamase FRET ratio, 16 h; series mostly up to 63.5 µM. An outline of the steps:
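Beta-lactamase reporter readout (LiveBLAzer B/G FRET, 2 h RT) in VDR-bla cells after 16 h compound treatment at 37C, 5% CO2; cells pre-incubated 4 h before pin transfer of DMSO solutions.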
In the case of `Cc1ncc(CSSCc2cnc(C)c(O)c2CO)c(CO)c1O`, the result was inactive.

With `CCCCCCC(CCCCCCCCCCC(=O)OCC(COC(C)=O)OC(C)=O)OC(C)=O` (centres undefined), the outcome was inactive.

On to `O=C(O)C(O)[C@H](O)[C@@H](O)[C@H](O)[C@H](O)CO` (some centres undefined), for which the outcome was inactive. On the same count and under the same terms, with `CC(O)CN(CCCN(C)C)CCCN(C)C` (centres undefined) the entry was “inactive”; with `CC(C)(O)c1ccccc1`, “inactive”.

On to `Cc1onc(-c2ccccc2)c1-c1ccc(S(N)(=O)=O)cc1`, for which the outcome was inactive. The same measure, in the same setting: with `CCOC(=O)Cn1c(=O)sc2cccc(Cl)c21` the entry was “inactive”; with `O=C(O)c1cccc(C(=O)O)n1`, “inactive”. Consider `CCCCCC[C@@H](CCC)C(=O)O`, for which the result was inactive. Consider `NCCN1CCNC1=O`, for which the outcome was inactive. Regarding `O=C(O)/C=C/c1ccc(Cn2ccnc2)cc1`, the result was inactive. The same measure, in the same setting: with `CSc1ccc(C=O)cc1` the entry was “inactive”. Still for that read-out and setting: with `CCC(C)(C)C1CCC(OC)CC1` (centres undefined) the entry was “inactive”. Still for that read-out and setting: with `C=CCSCC1Nc2cc(Cl)c(S(N)(=O)=O)cc2S(=O)(=O)N1` (centres undefined) the entry was “inactive”; with `Cc1c(F)cc2c(=O)c(C(=O)O)cn3c2c1CCC3C` (centres undefined), “inactive”; with `CCCOCC(C)OCC(C)O` (centres undefined), “inactive”. With `NS(=O)(=O)c1cc2c(cc1Cl)NC(CSCc1ccccc1)=NS2(=O)=O`, the result was inactive. `CC(=O)c1ccc(C)cc1`: the result was inactive.

Regarding `CC(CCO)CCCC(C)(C)O` (centres undefined), the outcome was inactive. In the case of `CC1(C)OC(=O)Nc2ccc(Br)cc21`, the outcome was inactive. On the same count and under the same terms, with `CCCCCCCCN(C)CCCCCCCC` the entry was “inactive”; with `CCCCC=O`, “inactive”.
